According to article PMC6925144, “A prospective compound screening contest identified broader inhibitors for Sirtuin 1” (Scientific Reports, 2019):
In all, about 3,200 compounds were measured (“TSA(with NAD+) / Primary screening (TSA) / delta Tm (K)”: median about -0.04, highest 2% from about 0.37 on). The sample as a whole holds a higher share of the highest values than the screen did.

Each compound was assayed against NAD-dependent deacetylase Sirtuin 1 (human, UniProt Q96EB6) (assay: primary screen, delta tm). Conditions: 10 µM.
Design: single well (n = 1, as 'the same TSA')
Protocol: A total of 3,192 compounds extracted from the proposed lists were first screened by thermal shift assay (TSA), which determined a melting temperature shift (ΔTm) of Sirtuin 1 upon the addition of a test compound at a concentration of 10 µM (n = 1) with primary hit criteria of ΔTm > 0.45 K or ΔTm < −1.5 K. Primary hits (48 compounds) were retested in the same assay at three concentrations (5, 10, 20 µM, n = 4) for hit confirmation and for dose-dependency check. Secondary hits (41 compounds) were checked their selectivity for Sirtuin 1 based on counterscreening on unrelated protein targets (bovine carbonic anhydrase (CA) and recombinant SH2 domain of hABL1 kinase (ABL1)) at three different concentrations (5, 10, 20 µM, n = 4), which yielded 38 hit compounds, hereafter referred to as TSA hits. The TSA screening above was conducted in the absence of NAD+. As noted, the structure of Sirtuin 1 is different in the presence of NAD+ and substrate. The chemical profile of TSA hits found from the different conditions could be different. […] As a result, 39 TSA hits were found.

Chain of NAD-dependent deacetylase Sirtuin 1 (Q96EB6 2-747 limits assumed): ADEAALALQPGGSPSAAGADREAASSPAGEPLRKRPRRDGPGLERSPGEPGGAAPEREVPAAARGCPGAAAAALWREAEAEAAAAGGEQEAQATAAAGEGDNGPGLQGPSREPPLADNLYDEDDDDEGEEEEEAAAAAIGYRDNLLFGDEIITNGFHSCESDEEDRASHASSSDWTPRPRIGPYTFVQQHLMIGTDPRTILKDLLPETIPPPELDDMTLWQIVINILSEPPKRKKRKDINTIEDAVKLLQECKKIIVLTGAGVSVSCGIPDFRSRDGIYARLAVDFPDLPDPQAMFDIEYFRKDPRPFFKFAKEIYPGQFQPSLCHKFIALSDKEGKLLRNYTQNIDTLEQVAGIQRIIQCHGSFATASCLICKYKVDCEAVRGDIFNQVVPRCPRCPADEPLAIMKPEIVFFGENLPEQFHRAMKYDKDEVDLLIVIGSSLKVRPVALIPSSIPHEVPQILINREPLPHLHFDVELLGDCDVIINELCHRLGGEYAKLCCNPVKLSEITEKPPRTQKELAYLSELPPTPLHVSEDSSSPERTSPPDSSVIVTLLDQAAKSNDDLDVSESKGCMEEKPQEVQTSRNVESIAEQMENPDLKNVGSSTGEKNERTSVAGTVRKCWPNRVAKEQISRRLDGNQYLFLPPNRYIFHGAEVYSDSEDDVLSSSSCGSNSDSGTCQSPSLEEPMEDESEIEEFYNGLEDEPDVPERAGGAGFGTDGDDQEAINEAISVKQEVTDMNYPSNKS

Structure (SMILES) | TSA(with NAD+) / Primary screening (TSA) / delta Tm (K)
O=C(CN1CCc2ccccc21)Nc1cnc2ccccc2c1 | -0.13
Cc1nn2cccnc2c1C(=O)NCc1ccc(-c2nnn[nH]2)cc1 | -0.06
O=C1/C(=C/c2ccc(Br)cc2F)Cc2c(O)cccc21 | 0.11
O=C(Nc1cc(S(=O)(=O)N2CCOCC2)ccc1O)C1=COCCO1 | -0.16
C[C@@H](N)CCO | -0.05
CN(c1ccccc1)S(=O)(=O)c1cccc(C(=O)Nc2ccccc2-c2nc3ccccc3[nH]2)c1 | 0.38
NC(=O)C1CCN(c2ncnc3sc4c(c23)CCCC4)CC1 | 0.32
CN(c1ccccc1)S(=O)(=O)c1cccc(NC(=O)CCCc2c[nH]c3ccccc23)c1 | 0.39
CC(=C/c1ccccc1)/C=N/NC(=O)c1cc(-c2ccc(C)cc2)n[nH]1 | 1.11
COc1cccc(-c2nc(CSc3nnc(-c4ccco4)n3Cc3ccccc3)cs2)c1 | -0.16
COc1cc(/C=N/NC(=O)c2cc3c(s2)CCCC3)ccc1OS(=O)(=O)c1cc(C)ccc1C | 0.09
N#CCCC(C#N)CN1CCC(CCc2ccc(O)cc2)CC1 (centres unmarked) | -0.14
NC(=O)C1CCN(c2ncnc3sc4c(c23)CCC4)CC1 | -0.04
Cc1ccc(S(=O)(=O)N2CCCCC2)cc1NC(=O)COC(=O)c1ccccc1SCC(=O)N1CCCC1 | -0.01
O=C1NC(=S)NC(=O)C1=Cc1ccc(-c2ccc(SC(F)F)cc2)o1 | -0.43
COc1ccc(N(C)S(=O)(=O)c2cccc(C(=O)Nc3ccc(Br)c(C(F)(F)F)c3)c2)cc1 | 0.69
NC(=O)C1CCN(c2nc(-c3cccs3)nc3sc4c(c23)CCCC4)CC1 | 2.33
Cc1cccc(-n2ccnc2SCC(=O)Nc2ccc(S(=O)(=O)Nc3nccs3)cc2)c1C | 0.13
CCc1cc2c(N3CCN(Cc4ccc5c(c4)OCO5)CC3)nc(C)nc2s1 | -0.04
Cc1nc(-c2ccc(CCNC(=O)c3ccc(NC(=O)c4cccs4)cc3)s2)cs1 | 0.58
Cc1ccc(C23CC4CC(CC(C(=O)OCC(=O)Nc5ccc(S(N)(=O)=O)cc5)(C4)C2)C3)cc1 | 0.29
C=C(Br)CN | 0.06
Cc1nc(-c2ccccn2)[nH]c(=O)c1CC(=O)NCCc1cccc2cccnc12 | 0.28
Cc1ccc(C(C)(C)C)cc1S(=O)(=O)Nc1cccc(C(=O)NNC(=O)c2cccc(S(=O)(=O)Nc3cccc(C(F)(F)F)c3)c2)c1 | 0.65
CC(O)CCCN (centres unmarked) | -0.11
CN(c1ccccc1)S(=O)(=O)c1cccc(C(=O)Nc2ccccc2-c2ccccc2)c1 | -0.02
Cc1nc(N2CCC(C(N)=O)CC2)c2c3c(sc2n1)CCCCC3 | 0.66

Structure (SMILES) | TSA(with NAD+) / Primary screening (TSA) / delta Tm (K)
CN(C)c1ccc(S(N)(=O)=O)cc1N | -0.04
O=C(Nc1cccc(S(=O)(=O)N2CCOCC2)c1)c1cn(-c2ccccc2)nc1-c1ccc(F)cc1 | 0.39
O=C(Nc1ccc(Oc2ncccn2)cc1)c1ccc(S(=O)(=O)Nc2ccc(F)cc2)cc1 | 0.06
CC(N)c1nnn[nH]1 (centres unmarked) | -0.05
O=C(Nc1cnc2ccccc2c1)C(=O)N1CCC(Oc2ccccc2)CC1 | 0.06
COC(=O)c1cc(NC(=O)CN2C(=O)NC(C)(c3ccc4ccccc4c3)C2=O)cc(C(=O)OC)c1 (centres unmarked) | 0.19
CN(Cc1nc(-c2cccnc2)no1)Cc1c[nH]nc1-c1cccnc1 | -0.01
CN(c1cccc(Cl)c1)S(=O)(=O)c1cccc(C(=O)Nc2cccc(C#N)c2)c1 | 0.45
O=C(COC(=O)C1=COCCO1)Nc1cccc2ccccc12 | 0.09
CC1(c2cccc(NC(=O)c3ccc4c(c3)CCC4)c2)NC(=O)NC1=O (centres unmarked) | -0.13
CCn1nnc2cc(C(=O)N3CCN(C(c4ccc(F)cc4)c4ccc(F)cc4)CC3)ccc21 | -0.22
NC(=O)C1CCN(c2ncnc3sc4c(c23)CCCCC4)CC1 | 0.26
O=C(CC12CC3CC(CC(C3)C1)C2)NN/C=C1/C(=O)N(Cc2ccccc2)C(=O)c2ccccc21 | 0.19
CN(c1ccccc1)S(=O)(=O)c1cccc(NC(=O)c2ccc(C(N)=O)cc2)c1 | -0.01
Cc1ccc(N(C)S(=O)(=O)c2cccc(C(=O)Nc3cccc(C#N)c3)c2)cc1 | 0.28
O=C(CCc1nc2ccccc2o1)N1CCN(C(c2ccc(F)cc2)c2ccc(F)cc2)CC1 | -0.01
Cc1sc2nc(CSc3ccccc3)nc(N3CCCC(C(N)=O)C3)c2c1C (centres unmarked) | -0.18
COc1ccc2nc(C)c(C(=O)NC34CC5CC(CC(C5)C3)C4)cc2c1 | -0.28
N#C/C(=C\c1[nH]c2ccccc2c1Cl)C(N)=O | -0.09
NC(=O)C1CCN(c2nc(CSc3ccccc3)nc3sc4c(c23)CCCC4)CC1 | 2.22
COc1ccccc1NS(=O)(=O)c1ccc(NC(=O)CNC(=O)C23CC4CC(CC(C4)C2)C3)cc1 | 0.08
CN(c1ccccc1)S(=O)(=O)c1cccc(NC(=O)CNc2cccc3ccccc23)c1 | 0.41
CCOc1ccc(NC(=O)CN(C)Cc2ccc(C(=O)Nc3ccccc3)cc2)cc1OCC | -0.02
CCOc1cc(/C=N/NC(=O)c2cc3c(s2)CCCC3)ccc1OCC(=O)Nc1cccc(C(F)(F)F)c1 | 1.05
CC(OC(=O)Cc1c[nH]c2ccccc12)C(=O)Nc1ccc(C(N)=O)cc1 (centres unmarked) | 0.12
O=C(COC(=O)C1=COCCO1)Nc1cccc2c1C(=O)c1ccccc1C2=O | 0.01
